The results in this text go back to PubChem BioAssay AID1159577 (Broad Institute, 2015).

In all, about 1,300 compounds went through this assay and about 240 (18%) were called active. Another 8% or so got no clear call; they are omitted. A selection follows. Entries with a potency or affinity are not part of this list. Values without a mark were called inactive. The rule behind the calls is not given here.

This assay in a line: toxicity to human hepatoma HepG2 cells – cell-based, cherry-picked samples, cytotoxicity control, dose response (AID 1159577).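 Note: 0% = neutral control wells and -100% = positive control wells.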 The settings on record: HepG2 cytotoxicity counterscreen, plate reader; series mostly up to 19.5 µM; activity change, negative = cytotoxicity: at the top concentration. (A counterscreen serves to expose hits that act by an unwanted route or on another target.)
`CC(C)(C)[S@](=O)N1Cc2cc(C(=O)NCCN3CCCCC3)nc(-c3cccc(-c4cccc(C#N)c4)c3)c2[C@@H]1CCO`: the “activity change, negative = cytotoxicity” value was 2.26%.

For the compound `C[C@@H]1CN([C@@H](C)CO)S(=O)(=O)c2ccc(C#Cc3ccncc3)cc2O[C@H]1CN(C)S(=O)(=O)c1ccc(F)cc1`, the “activity change, negative = cytotoxicity” value was -11%.

On to `OC[C@H]1CC[C@@H]2O[C@H](CCc3ccc(C#CCc4ccccc4)cc3)[C@@H](n3cc(-c4ccccc4)nn3)C[C@@H]2O1`, for which the “activity change, negative = cytotoxicity” value is 12.9%.

As for `O=C(C1CCCC1)N1CC[C@@H]2[C@H]1c1cc(C3=CCCCC3)ccc1N[C@@H]2CO`, the “activity change, negative = cytotoxicity” value was 6.34%.

For the compound `Cc1ccc(S(=O)(=O)N(C)C[C@@H]2OCc3ccccc3-c3c(n(C)c4ccccc34)C(=O)N([C@@H](C)CO)C[C@@H]2C)cc1`, the “activity change, negative = cytotoxicity” value is -18.7%.

`COc1cccc(-c2cn(CC[C@@H]3CC[C@H](NS(=O)(=O)c4ccccc4Cl)[C@H](CO)O3)nn2)c1`: the “activity change, negative = cytotoxicity” value is -6.11%.

`COc1ccc(S(=O)(=O)N[C@@H]2CC[C@H](CCn3cc(-c4ccccc4F)nn3)O[C@@H]2CO)cc1`: the “activity change, negative = cytotoxicity” value is -8.13%.

`CCCc1cn([C@H]2C[C@@H]3O[C@@H](CO)CC[C@@H]3O[C@@H]2CCc2ccc(-c3ccc(OC)cc3)cc2)nn1`: the “activity change, negative = cytotoxicity” value was 3.71%.

With `CCCc1cn([C@H]2C[C@@H]3O[C@H](CO)CC[C@@H]3O[C@@H]2CCc2ccc(-c3ccc(OC)cc3)cc2)nn1`, the “activity change, negative = cytotoxicity” value was 15.6%.

For `CCC(=O)N1C[C@H](C)[C@H](OC)CN(C)C(=O)c2cc(NC(=O)Nc3cccc(F)c3)ccc2OC[C@@H]1C`, the “activity change, negative = cytotoxicity” value was 22.1%.

For `O=C(Nc1cccc(F)c1)N[C@@H]1CC[C@H](CCNS(=O)(=O)c2cccc(Cl)c2)O[C@H]1CO`, the “activity change, negative = cytotoxicity” value is -6.07%.

Take `C[C@H]1CN([C@@H](C)CO)C(=O)c2c(c3ccccc3n2C)-c2ccccc2CO[C@H]1CN(C)S(=O)(=O)c1ccccc1C#N`: the “activity change, negative = cytotoxicity” value is -3.86%.

Take `COc1ccc(C#Cc2ccc3c(c2)[C@@H]2[C@@H](CCN2C(=O)C2CCC2)[C@H](CO)N3)cc1`: the “activity change, negative = cytotoxicity” value is -13.7%.

For the compound `CN1CCCCN2[C@@H](CO)[C@@H](c3ccc(-c4cccnc4)cc3)[C@@H]2C1`, the “activity change, negative = cytotoxicity” value was 2.85%.

Take `O=C(Nc1ccccc1F)N1CCCCN2[C@@H](CO)[C@H](c3ccc(C#Cc4cccnc4)cc3)[C@@H]2C1`: the “activity change, negative = cytotoxicity” value is 8.61%.

For the compound `O=C(Nc1ccccc1F)N1CCCCN2[C@H](CO)[C@H](c3ccc(C#Cc4cccnc4)cc3)[C@@H]2C1`, the “activity change, negative = cytotoxicity” value was 4.47%.

On to `COCC(=O)Nc1ccc2c(c1)C(=O)N(C)C[C@@H](OC)[C@H](C)CN(CC1CCCCC1)[C@@H](C)CO2`, for which the “activity change, negative = cytotoxicity” value was -4.53%.

With `CCCN1C[C@H](C)[C@@H](OC)CN(C)C(=O)c2cc(NC(=O)Nc3cccc(F)c3)ccc2OC[C@H]1C`, the “activity change, negative = cytotoxicity” value was 7.72%.

On to `CCC(=O)N[C@H]1C=C[C@H](CC(=O)NCC2CCCCC2)O[C@@H]1CO`, for which the “activity change, negative = cytotoxicity” value was 5.5%.

For the compound `CCC(=O)N1CCC2(CC1)CN(Cc1ccc3c(c1)OCO3)[C@@H](CO)c1c2c2ccc(OC)cc2n1C`, the “activity change, negative = cytotoxicity” value was 12.7%.

With `COc1ccc2c3c([nH]c2c1)[C@H](CO)N(Cc1cccc(F)c1)CC31CCN(Cc2ccccn2)CC1`, the “activity change, negative = cytotoxicity” value was -28%.

For the compound `CCCC(=O)Nc1ccc2c(c1)OC[C@@H](C)N(Cc1cc(-c3ccccc3)on1)C[C@@H](C)[C@H](OC)CN(C)C2=O`, the “activity change, negative = cytotoxicity” value is -15.5% [at 21 µM].

For `CCCC(=O)N1CC2(C1)CN(S(=O)(=O)c1ccc(C)cc1)[C@@H](CO)c1[nH]c3cc(OC)ccc3c12`, the “activity change, negative = cytotoxicity” value is -15.7%.

For the compound `COc1cccc(-c2ccc([C@H]3[C@H](CO)N4CCCCN(CC5CC5)C[C@@H]34)cc2)c1`, the “activity change, negative = cytotoxicity” value is -8.37%.

`COc1cccc(S(=O)(=O)N(C)C[C@@H]2OCc3ccccc3-c3c(n(C)c4ccccc34)C(=O)N([C@H](C)CO)C[C@@H]2C)c1`: the “activity change, negative = cytotoxicity” value was -11.8%.

As to `COc1ccc2c3c(n(C)c2c1)[C@H](CO)N(C(=O)Nc1ccc(F)cc1)CC31CCN(C(=O)c2cccnc2)CC1`, the “activity change, negative = cytotoxicity” value is -6.19%.

Regarding `CCCC(=O)Nc1ccc2c(c1)OC[C@@H](C)N(Cc1ccc(F)cc1)C[C@@H](C)[C@H](OC)CN(C)C2=O`, the “activity change, negative = cytotoxicity” value is 4.46%.

For the compound `CC=Cc1ccc2n(c1=O)C[C@H]1[C@H](CO)[C@@H](C(=O)N3CCC(Cc4ccccc4)CC3)N(CCC)[C@@H]21` (mixture of isomers), the “activity change, negative = cytotoxicity” value was -3.03%.

For `C[C@H](CO)N1C[C@H](C)[C@H](CN(C)S(=O)(=O)c2ccc(F)cc2)OCc2ccccc2-c2c(n(C)c3ccccc23)C1=O`, the “activity change, negative = cytotoxicity” value is 9.68%.

Regarding `Cc1ccc(-c2ccccc2[C@H]2[C@@H](C#N)N(C(=O)c3cccc(F)c3)[C@H]2CO)cc1`, the “activity change, negative = cytotoxicity” value is -17.6%.

On to `C[C@H]1CN([C@@H](C)CO)C(=O)c2c(c3ccccc3n2C)-c2ccccc2CO[C@@H]1CN(C)S(=O)(=O)c1cccc(F)c1`, for which the “activity change, negative = cytotoxicity” value is 15.1% [at 21 µM].

In the case of `C[C@H](CO)N1C[C@H](C)[C@@H](CN(C)C(=O)Nc2ccc(F)cc2)Oc2ccc(NC(=O)Nc3ccc(C(F)(F)F)cc3)cc2CC1=O`, the “activity change, negative = cytotoxicity” value is -22.5%.

Turning to `C[C@H]1CN([C@@H](C)CO)C(=O)Cc2cc(NC(=O)Nc3ccc(C(F)(F)F)cc3)ccc2O[C@@H]1CN(C)C(=O)Nc1ccc2c(c1)OCO2`, the “activity change, negative = cytotoxicity” value was -8.1% [at 21 µM].

For `C[C@H](CO)N1C[C@H](C)[C@H](CN(C)CC2CC2)Oc2ccc(NC(=O)Nc3ccccc3)cc2CC1=O`, the “activity change, negative = cytotoxicity” value was 2.58% [at 21 µM].

Consider `COc1ccc(NC(=O)N(C)C[C@H]2Oc3ccc(NC(=O)Nc4ccc(C(F)(F)F)cc4)cc3CC(=O)N([C@H](C)CO)C[C@@H]2C)cc1`, for which the “activity change, negative = cytotoxicity” value was -8.84%.

Take `C[C@@H]1CN([C@@H](C)CO)C(=O)Cc2cc(NC(=O)Nc3ccccc3)ccc2O[C@H]1CN(C)CC1CC1`: the “activity change, negative = cytotoxicity” value is 0.37%.

For the compound `C[C@H](CO)N1C[C@H](C)[C@@H](CN(C)C(=O)Nc2ccc3c(c2)OCO3)Oc2ccc(NC(=O)Nc3ccc(C(F)(F)F)cc3)cc2CC1=O`, the “activity change, negative = cytotoxicity” value was 12.4%.
